# Measured values: ChEMBL document CHEMBL3988442, “University of Dundee, Small-Polar-MMV Screening Library” (2021)
# Out of some 48,000 compounds screened, about 13,000 (27%) showed an effect of 50% or more. Some of the results follow.
# System: Wolbachia pipientis
# Experiment: Anti-Wolbachia Cell-Based Screen
# Type: functional
# Parameters: scale not given: in the data most compounds retested in dose-response had high values
# Details: 5 µM
row,Structure (SMILES),Percent Effect [%]
1,CC(C)(O)CN1CCN(C(=O)c2cc(Cl)cc3cccnc23)CC1,-2.728
2,CCNC(=O)[C@@H]1C[C@@H](n2cc(CN(CC)CC)nn2)CN1,-7.284
3,CCCOc1ccccc1C(N)CC(C)C (configuration not stated),-0.2003
4,CCS(=O)(=O)N1CCOC2(COCCN(C(C)=O)C2)C1 (configuration not stated),-3.912
5,CC(Cc1ccco1)NC(=O)Nc1ccc(S(C)(=O)=O)nc1 (configuration not stated),-6.327
6,NCC1CCN(c2nc(C3CCCC3)nc3c2CCNCC3)C1 (configuration not stated),9.164
7,c1cnnc(N2CCCC2CNCc2nc3ccccc3o2)c1 (configuration not stated),8.977
8,CCS(=O)(=O)N1CCC2(CC1)CC(Oc1ccccn1)CO2.O=C(O)C(F)(F)F (configuration not stated),11.25
9,CC(C)OCc1ncn2c1CN(CC1CC1)CCC2.O=C(O)C(F)(F)F,10.37
10,COc1ccc(CNC(=O)N2CCCN(CC3CCCCC3)CC2)cn1,-6.571
11,c1cnn(CC2CN(c3ncnc4ccsc34)CCO2)c1 (configuration not stated),-13.22
12,COCc1ccccc1C(=O)N1CCn2c(nnc2C(C)C)C1,6.004
13,Cc1nnn2c1COC(CNCc1ccccn1)C2.O=C(O)C(F)(F)F (configuration not stated),-4.028
14,CC(C)(C)c1cnc(CNc2cccc(Cn3cnnc3)c2)o1,-22.9
15,Cc1ccc(CN2CCN(Cc3ccncc3)CC2=O)cc1,-11.1
16,Cc1nn(C)c(C)c1CCC(=O)NCc1cccnc1OC1CCCC1,8.443
17,CN(C)c1ncc(I)c(C2CCCN2S(C)(=O)=O)n1 (configuration not stated),113.9
18,CCn1nc(C)c(NC(=O)c2cc(NC(=O)C(C)C)n(C)n2)c1C,2.528
19,C[C@@H]1CN(C(=O)Cn2ccc3ncccc3c2=O)C[C@H](C)O1,-28.32
20,COc1ncccc1NC(=O)C1CCS(=O)(=O)C1 (configuration not stated),1.624
21,O=C1[C@@H]2C[C@H](O)CCN2C(=O)CN1CCSc1ccccn1,99.26
22,CC(C)c1ccc(/C=C/CC(=O)NC2CCN(C(N)=O)C2)cc1 (configuration not stated),-19.1
23,Cc1ccc(S(=O)(=O)N2CCC(S(C)(=O)=O)CC2)cc1C,132.3

row,Structure (SMILES),Percent Effect [%]
1,Cc1ccc(CN2CC[C@H]3[C@H]2CCN3S(=O)(=O)C2CC2)cc1.O=C(O)C(F)(F)F,-0.5114
2,Cc1nn(C)cc1NC(=O)CN1CCC(Oc2cnccn2)CC1,129.5
3,COCCC(=O)N1CCC2(CN(Cc3ccc(OC)c(F)c3)C2)C1,5.323
4,O=C(O)C1c2nc[nH]c2CCN1CC(c1ccccc1)c1ccccc1 (configuration not stated),-19.87
5,CCOCC1CN(CCN2CCCCC2)Cc2cnn(C)c21.O=C(O)C(F)(F)F.O=C(O)C(F)(F)F.O=C(O)C(F)(F)F (configuration not stated),3.922
6,COCCn1cc2c(n1)C(CNCc1ccc(F)cc1)OCC2.O=C(O)C(F)(F)F.O=C(O)C(F)(F)F (configuration not stated),10.33
7,CC(C)N(C)[C@@H]1CCN(S(C)(=O)=O)[C@H]1Cc1ccccc1,103.5
8,COCC(=O)N1CC2(CCN(c3ccccc3)C2)C1,10.91
9,CN(C)S(=O)(=O)N1CCC(c2ccnc(Nc3ccccn3)n2)C1 (configuration not stated),92.82
10,CC(O)c1cn(CC2CCN(C(=O)c3cscn3)CC2)nn1 (configuration not stated),-31.81
11,Cc1cc(CC(=O)NC2CCCN(Cc3ccccc3)C2=O)n[nH]1 (configuration not stated),128.5
12,O=C(NCC(O)COc1cccc(F)c1)C1(c2ccc(F)cc2)CC1 (configuration not stated),-1.107
13,CC(C)CN1CC(c2nc(-c3ccsc3)c[nH]2)CC1=O (configuration not stated),-7.374
14,Cn1c(=O)[nH]c2cc(C(=O)OCC(F)F)ccc21,-3.927
15,Cc1ccc(CSc2nc(N)cc(NCC(=O)N3CCNCC3)n2)cc1,0.4693
16,Cc1cnn(CCC(=O)N2CCCC(c3cc(C(N)=O)[nH]n3)C2)c1 (configuration not stated),5.057
17,CC(O)CN1CCN(C(=O)CCOc2ccccc2F)CC1 (configuration not stated),109.3
18,Oc1cc(CN2CCCCC2c2cccnc2)nc2c(F)cccc12 (configuration not stated),-16.88
19,CCN(Cc1nc(COC)no1)C(=O)CCn1c(C)cc2ccccc21,-20.66
20,CCc1nc2c(c(N3CCOCC3)n1)CCN(C(=O)c1ccon1)CC2,0.9669
21,CCn1cnnc1CNC(=O)NCC(C(C)C)N1CCC(C)CC1 (configuration not stated),-9.877
22,O=C1N(c2ccc(F)cc2)Cc2nc(=O)n(Cc3cccc(Cl)c3)n21,-4.998
23,Cc1nc(CN2CCC(N(C)Cc3noc(C(C)C)n3)C2)cs1 (configuration not stated),19.33

row,Structure (SMILES),Percent Effect [%]
1,COc1ccc(N(c2ccccc2)c2ccc(C(=O)O)s2)cc1,119.4
2,O=C(NCCNc1ccc(C(F)(F)F)cn1)c1ccc(Br)cc1F,1.294
3,COc1cccc(S(=O)(=O)CCN2CCCN(C(C)=O)CC2)c1,-4.305
4,O=C(c1ccc(=O)[nH]n1)N1CCCC(O)(CN2CCC(F)(F)CC2)CC1 (configuration not stated),110.9
5,CC(=O)N1CCCC(c2ccnc(Nc3cnccn3)n2)C1 (configuration not stated),113.3
6,CCO[C@@H]1CC[C@H]2[C@H]1OCCN2CCOCc1ccccc1.O=C(O)C(F)(F)F,-21.46
7,COc1cccc(CNC(=O)CC2CSc3ncc(C)c(=O)n32)c1 (configuration not stated),19.59
8,Cc1nc(CN(Cc2ccc3c(c2)OCCO3)C2CCCC2)no1,158.9
9,CC(O)CN1CCN(Cc2coc(-c3ccccc3)n2)CC1 (configuration not stated),-18.93
10,O=C(NCCSc1cnn[nH]1)c1c[nH]nc1C1CCCCC1,-9.483
11,O=C(NCC1CCOC1)c1cc(-c2ccc(Cl)cc2)n[nH]1 (configuration not stated),-17.32
12,Cn1cc(CNC2CCS(=O)(=O)C2)c(-c2cc3ccccc3o2)n1 (configuration not stated),-8.31
13,Cc1noc(C)c1CS(=O)(=O)Cc1nc(C2CC2)no1,-5.953
14,COc1ccc(CNCc2cn(C)nc2C)cc1,122.7
15,Cc1cc(C)nc(C2CCCN2C(=O)c2cnco2)n1 (configuration not stated),140.7
16,CCCS(=O)(=O)CCN1CCN(C(C#N)c2ccccc2)CC1 (configuration not stated),125.8
17,CC(=O)c1cc(CC(=O)NCc2ccsc2)cs1,-1.009
18,CC1(C)CN(C(=O)c2ncc(F)cc2F)CCC1(O)CN1CCOCC1 (configuration not stated),-6.83
19,CCOc1ccc(CC(CNC(=O)c2ccc(C)s2)C(N)=O)cc1 (configuration not stated),-16.33
20,c1ccc(OCc2ccncc2)c(CNC2CCc3ncnn3C2)c1 (configuration not stated),-0.3287
21,Cc1ccc(-n2nnc(C(=O)NCC3CCCCC3)n2)cc1,3.646
22,Cc1ncc(-c2ccnc(NCCc3ccc(F)cc3)n2)c(=O)[nH]1,69.11
23,COCCCN1CCC(NC(=O)C2CC2)CC1,-0.3398

row,Structure (SMILES),Percent Effect [%]
1,CN1CCN(Cc2ccccc2CNC(=O)c2ccc(Br)cc2F)CC1,7.367
2,CN(C)[C@@H]1CCN(c2ncc(F)cn2)[C@H]1Cc1cccnc1.O=C(O)C(F)(F)F.O=C(O)C(F)(F)F,-4.235
3,CCO[C@@H]1CCN(c2ccc(C)nn2)[C@@H]1Cc1cnn(C)c1,109.6
4,Cc1nc(C)c(C(=O)NCCNC(=O)c2ccc(F)cc2F)s1,5.73
5,CC(C)(C)OC(=O)N1CC(=O)N(CCc2ccccc2)CC(O)C1 (configuration not stated),114.6
6,COCC(=O)N1CCc2nc(C)nc(NC(C)C)c2CC1,69.97
7,CCN(Cc1cccc(NC(=O)COC)c1)C(C)=O,-0.3601
8,CCS(=O)(=O)N1CCC(C(=O)NC(Cc2ccsc2)c2nccs2)CC1 (configuration not stated),102.7
9,CCCNc1ccc(C(=O)NCCc2ccc(Cl)cc2)cn1,106.9
10,CN1CCCC2(CCN(Cc3cncn3C3CCCCC3)C2)C1=O (configuration not stated),-0.6007
11,Cc1ccccc1C1(C(=O)N2CCOC(C)C2)CCOCC1 (configuration not stated),-22.89
12,COc1ccnc(N2CCN(CC(=O)N3CCOCC3)CC2)n1,3.835
13,Cc1cc(C(=O)N2C[C@H]3CC[C@@H]2CN(C)C3)ccc1Cl,-9.049
14,CC(C)CN1CCCC1c1cc[nH]n1 (configuration not stated),114.8
15,CCOCC1CN(C(=O)c2ccncc2)Cc2nn(C)cc21.O=C(O)C(F)(F)F (configuration not stated),-7.804
16,CC(C)(C)CC(=O)NC[C@H]1OC[C@@H](NCc2ccccn2)[C@@H]1O,-12.57
17,CCN1CCN(c2ccc(C(=O)NCCn3ccnc3)cc2F)CC1,-30.24
18,Cn1ccnc1CN1CCC2(CC1)CN(c1cncnc1)C(=O)CO2.O=C(O)C(F)(F)F,-21.12
19,CC(=O)N1CC(=O)N(c2ccccc2)CC12CCN(Cc1ccsc1)C2 (configuration not stated),-2.634
20,CCc1nc(CN2CCOC(CN(CC)c3cccnn3)C2)cs1 (configuration not stated),0.2652
21,CC(C)NC(=O)C1Cc2nc(-c3ccsc3)sc2N1CC1CC1 (configuration not stated),78.87
22,O=C(c1cn(CC(=O)N2CCCC2)c2ccccc12)C1CC1,-23.59
23,Cc1nnc2n1CCN(CC(=O)NC(C)c1cc3ccccc3o1)C2 (configuration not stated),-0.5236

row,Structure (SMILES),Percent Effect [%]
1,Cc1ccc(F)c(OC2(C(=O)O)CCN(C(=O)c3ccncc3)CC2)c1,12.09
2,CC(C)CNC(=O)c1ccc(NC(=O)NC2CC2)cc1Cl,-3.361
3,CSCC[C@H](N)c1nnc(SCc2cc(C)ccc2C)o1.Cl,100.9
4,Cc1nocc1C(=O)N1CCc2c(CN(C)C(C)C)n[nH]c2C1,-1.781
5,COc1ccc(CCn2cnnc2[S+](C)[O-])cc1 (configuration not stated),-1.402
6,CCCc1nn(Cc2csc(CC)n2)c(=O)o1,0.8831
7,O=C(C1CCOC1)N1CCC2(CC1)CN(c1ncccn1)CCO2.O=C(O)C(F)(F)F (configuration not stated),-29.34
8,COCC1CN(C(=O)Cc2cccs2)Cc2c1cnn2C (configuration not stated),-7.933
9,O=C(O)c1c[nH]c2cc(NS(=O)(=O)c3ccc(Cl)cc3F)ccc12,101.8
10,Cc1ccc(-c2nc(CNCC3CN(C)CCO3)co2)c(C)c1 (configuration not stated),99.3
11,NC(=O)c1cn[nH]c1C1CCCN1C(=O)c1ccccn1 (configuration not stated),92.76
12,COc1ccc(C2CCCN2C(=O)Nc2ccc(OC)nc2)cc1 (configuration not stated),2.775
13,CCN(CC)C(=O)Cn1ccc2cc(NC(=O)C3CCCO3)ccc21 (configuration not stated),-12.1
14,CC(C)CS(=O)(=O)CC(=O)N1CCCC1c1noc(C2CC2)n1 (configuration not stated),-6.47
15,O=C1NCCN(CC2CCCCC2)C1CC(=O)N1CCc2n[nH]cc2C1 (configuration not stated),-15.6
16,OC(CNCCn1cccn1)c1ccc(F)c(F)c1 (configuration not stated),-2.779
17,Cc1nnc(N2CCC(CN(C)C(C)C)CC2)c(C#N)c1C,6.063
18,COC(=O)C1CN(Cc2ccn(-c3ccc(F)cc3)n2)C[C@@H](C)O1 (some centres not stated),-6.737
19,Cc1ccc(F)c(C(=O)N2C[C@@H](C(=O)O)[C@H](c3ccccc3)C2)c1Cl,13.68
20,Cc1ccccc1C(NC(=O)CCCS(C)(=O)=O)C(C)(C)C (configuration not stated),-11.53
